Here are results for 36 compounds from PubChem BioAssay (NCI).

SMILES strings stand for the structures. About 83,000 compounds went through this panel and 20% of them were active in at least one assay; those are over-represented in the sample as a whole.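 48-hour exposure, single concentration, 96-well plates; percent growth endpoint where 0 means no net growth. Active: below 10.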 A number with no mark means an inactive call. Activity calls are given as the source filed them.

The test system of the experiment is NCI-H522 lung. The experiment in a line: NCI-60 one-dose screen, 48 h (100 = growth as untreated, 0 = no growth, -100 = all killed). The note with it: 10 µM unless noted.
As for `COc1nc(Nc2cccc(C(F)(F)F)c2)nc(OC)n1`, the growth is 75%.
In the case of `N#Cc1ccc2nc[nH]c2c1`, the growth was 102%.
To `CCN(CC)c1ccc2nc3ccc(N=Nc4ccc(N(C)C)cc4)cc3[n+](-c3ccccc3)c2c1` belongs -44.9% (active); to `CC1(c2ccccc2)CO1` (stereo unspecified), 99.2%; to `Cc1cc(Cl)cc(Cc2cc(Cl)cc(C)c2O)c1O`, -7.46% (active).
As for `CC1(C)OC2C(CO)OC(n3ccc(=O)[nH]c3=O)C2O1` (stereo unspecified), the growth is 81.5%.
As for `Nc1ncnc(Nc2ccccc2)n1`, the growth is 99.4%.
For `CC(C)(C)NCCC(O)c1cc(C(F)(F)F)nc2c(C(F)(F)F)cccc12` (stereo unspecified), the growth was 76.2%.
To `CN1CCCN(C(c2ccccc2)c2ccc(Cl)cc2)CC1` (stereo unspecified) belongs 103%; to `CCOC(C=O)OCC`, 93.1%.
Turning to `C=C1CC2(OC1=O)C(=O)N(C)c1ccc(I)cc12` (stereo unspecified), the growth is -56.9% (active).
Under `C=COC(=O)C(C)(C)C` stands 93.7%.
Regarding `O=C(OCc1ccccc1)n1nnc2ccccc21`, the growth was 100%.
As to `C/C(O)=C(/C=N/C(=S)Nc1ccccc1)C(=O)Nc1ccccc1C`, the growth was 94.5%.
To `CC(=O)Nc1ccc(/C=C2\SC(=S)N(/C=C(\C(C)=O)C(N)=O)C2=O)cc1` belongs 84.2%.
`CC(C)C1CCC(C)C(O)C1` (stereo unspecified): the growth is 92.8%.
Regarding `Nc1ccc2ccccc2c1-c1c(N)ccc2ccccc12`, the growth is 37.1%.
Under `CCOC(OCC)C(=O)c1ccccc1` stands 85.2%; under `COc1ccc2c(c1)Nc1ccccc1S2`, 98.9%; under `C=CC(=O)OC1CCC(C(C)(C)CC)CC1` (stereo unspecified), 100%.
Consider `CCOC(=O)c1c(C)[nH]c(C)c1C=O`, for which the growth was 93.7%.
Regarding `CCC12OC(COc3ccccc3)CN1CCN2c1ccccc1` (stereo unspecified), the growth was 87.6% [100 µM].
To `CCOC(=O)N[C@H]1CCc2cc(OC)c(OC)c(OC)c2-c2ccc(SC)c(=O)cc21` belongs -8.99% (active); to `Cc1nc(C)c(C(=O)O)cc1C(=O)O`, 108%; to `Nc1ccn(C2CC(N)C(CO)O2)c(=O)n1` (stereo unspecified), 77.9%.
As for `CCCNS(=O)(=O)c1ccc(Cl)cc1`, the growth was 96.6%.
Take `Clc1cccc(Cl)c1CSc1nc2ccccc2n2cccc12`: the growth was 68.3%.
On to `Cc1cc(C(=O)c2ccccc2)cc(C)c1O`, for which the growth is 104%.
As for `CSCCC(NC(=O)C(Cl)Cl)C(=O)O` (stereo unspecified), the growth is 86.8%.
To `CSCC[C@@H]1C(=O)N(C)[C@H](C(C)(C)C)N1C(=O)c1ccccc1` belongs 107%.
Regarding `ON1CCCC1`, the growth was 91.9%.
`CC(C)N(C(=O)c1ccccc1)C(C)C`: the growth was 101%.
To `CC(=O)c1cccc(N(C)S(=O)(=O)c2ccc(C)cc2)c1` belongs 82.9%; to `O=C(Nc1c(Cl)cc(Cl)cc1Cl)ON=C1CCCCC1`, 95.2%.
To `CCCCCCCCCCC(=O)CCCCCCCCCC` belongs 96.7%; to `Cc1c(-c2ccc(C3CCCCC3)cc2)nc2ccc(F)cc2c1C(=O)O`, 38.5%.
